In PubChem BioAssay AID624301 (The Scripps Research Institute Molecular Screening Center, 2012) one finds relative activity ratio, higher = derepression data, which are given here for two compounds.

The nature of the assay: DAX1 inhibitors in Gal4 CAT reporter cells – cell-based, CAT activity, absorbance, powder samples, DAX1 inhibitor project, dose response (AID 624301). The settings on record: HEK293 Gal4-DAX1 CAT reporter, ELISA absorbance, CAT reporter alone; at 100 µM (top of the series).

Activity calls are given as the source filed them.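 Rule for the calls: active = relative activity ratio in the reporter plus Dax-1 wells above 5 or under 0.1 at any tested dose; inactive = ratio stays between 0.1 and 5 at every dose.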

As for `Cn1c(=O)n(C)c2cc(C(=O)Nc3ccc4c(c3)OCO4)ccc21`, the relative activity ratio, higher = derepression is 0.92 (active).
The result for `Cn1c(=O)n(C)c2cc(C(=O)Nc3ccc4c(c3)OCCO4)ccc21` reads 0.59 (active).
